The results in this text go back to the supplement of paper PMC10849652.

About 7,900 targets were measured; listed, in parts, are those with a hit and a random draw of the rest. About 0.6% of all pairs of compound and target were hits. A number with no mark means an inactive call.

Chain of UniProt Q969S8 (Q969S8 whole entry, looked up): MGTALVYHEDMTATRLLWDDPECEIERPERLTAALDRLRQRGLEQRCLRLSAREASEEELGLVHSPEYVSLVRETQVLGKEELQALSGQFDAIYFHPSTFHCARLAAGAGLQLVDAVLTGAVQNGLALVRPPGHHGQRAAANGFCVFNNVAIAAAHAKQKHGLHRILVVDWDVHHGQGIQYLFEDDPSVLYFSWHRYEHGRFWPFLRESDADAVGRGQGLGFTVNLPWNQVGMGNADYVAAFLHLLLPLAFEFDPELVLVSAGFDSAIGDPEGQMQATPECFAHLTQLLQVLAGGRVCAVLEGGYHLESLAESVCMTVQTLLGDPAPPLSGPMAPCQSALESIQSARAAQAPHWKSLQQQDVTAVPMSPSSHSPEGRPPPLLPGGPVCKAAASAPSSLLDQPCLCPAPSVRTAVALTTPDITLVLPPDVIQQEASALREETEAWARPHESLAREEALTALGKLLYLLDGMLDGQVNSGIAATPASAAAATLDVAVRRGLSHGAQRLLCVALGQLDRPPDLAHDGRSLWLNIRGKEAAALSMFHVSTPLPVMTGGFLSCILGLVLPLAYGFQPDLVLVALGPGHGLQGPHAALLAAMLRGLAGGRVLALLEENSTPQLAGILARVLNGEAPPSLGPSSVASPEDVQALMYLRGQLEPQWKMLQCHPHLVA
Chain of UniProt P15260 (P15260 whole entry, looked up): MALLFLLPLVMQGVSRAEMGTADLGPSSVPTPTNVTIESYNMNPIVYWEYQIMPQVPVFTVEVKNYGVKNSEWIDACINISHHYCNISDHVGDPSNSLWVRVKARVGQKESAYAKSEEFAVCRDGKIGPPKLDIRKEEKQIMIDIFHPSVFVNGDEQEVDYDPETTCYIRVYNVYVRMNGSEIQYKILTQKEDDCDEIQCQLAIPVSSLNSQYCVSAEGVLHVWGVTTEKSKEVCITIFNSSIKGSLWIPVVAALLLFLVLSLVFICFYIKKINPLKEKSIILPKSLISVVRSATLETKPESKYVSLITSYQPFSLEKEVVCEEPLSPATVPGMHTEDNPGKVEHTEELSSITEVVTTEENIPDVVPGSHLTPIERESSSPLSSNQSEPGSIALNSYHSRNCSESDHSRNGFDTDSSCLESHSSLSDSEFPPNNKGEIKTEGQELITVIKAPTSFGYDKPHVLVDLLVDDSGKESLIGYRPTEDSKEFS
Chain of UniProt Q9Y324 (Q9Y324 whole entry, looked up): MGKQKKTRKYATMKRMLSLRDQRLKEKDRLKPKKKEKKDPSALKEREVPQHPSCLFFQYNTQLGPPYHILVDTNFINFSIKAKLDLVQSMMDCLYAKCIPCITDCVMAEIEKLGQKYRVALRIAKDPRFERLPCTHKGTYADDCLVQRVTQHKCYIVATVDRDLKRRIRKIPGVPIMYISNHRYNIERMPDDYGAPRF
Chain of UniProt Q9UK97 (Q9UK97 whole entry, looked up): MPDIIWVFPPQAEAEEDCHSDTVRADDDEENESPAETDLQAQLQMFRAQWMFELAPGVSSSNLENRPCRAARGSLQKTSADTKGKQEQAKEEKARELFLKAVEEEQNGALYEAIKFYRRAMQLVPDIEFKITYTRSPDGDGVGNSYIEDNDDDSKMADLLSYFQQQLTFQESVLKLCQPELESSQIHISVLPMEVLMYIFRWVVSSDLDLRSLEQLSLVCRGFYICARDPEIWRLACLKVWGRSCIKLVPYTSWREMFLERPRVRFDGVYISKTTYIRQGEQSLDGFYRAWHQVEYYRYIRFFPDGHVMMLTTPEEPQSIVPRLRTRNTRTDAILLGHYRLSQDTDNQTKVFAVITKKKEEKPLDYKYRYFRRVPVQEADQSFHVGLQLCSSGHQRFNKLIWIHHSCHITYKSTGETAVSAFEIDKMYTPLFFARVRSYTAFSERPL
Chain of UniProt I6L899 (I6L899 whole entry, looked up): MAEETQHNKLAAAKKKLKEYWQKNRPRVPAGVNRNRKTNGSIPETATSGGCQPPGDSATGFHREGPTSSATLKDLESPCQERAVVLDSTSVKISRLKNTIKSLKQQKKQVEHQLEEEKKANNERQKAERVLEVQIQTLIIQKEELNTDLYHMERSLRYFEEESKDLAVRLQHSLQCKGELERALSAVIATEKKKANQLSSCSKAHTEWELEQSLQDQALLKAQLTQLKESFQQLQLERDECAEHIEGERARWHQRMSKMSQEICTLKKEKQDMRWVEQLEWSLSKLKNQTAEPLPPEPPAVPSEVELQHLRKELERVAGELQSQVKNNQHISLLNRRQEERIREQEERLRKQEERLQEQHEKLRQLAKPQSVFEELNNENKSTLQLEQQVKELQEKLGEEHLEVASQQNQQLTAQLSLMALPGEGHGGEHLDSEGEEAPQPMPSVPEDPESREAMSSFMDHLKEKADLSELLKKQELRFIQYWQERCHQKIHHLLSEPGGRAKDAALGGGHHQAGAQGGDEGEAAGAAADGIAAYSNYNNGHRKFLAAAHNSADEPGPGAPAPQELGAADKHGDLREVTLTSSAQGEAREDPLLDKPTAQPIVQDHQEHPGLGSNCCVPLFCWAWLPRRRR
Chain of UniProt Q8IVV7 (Q8IVV7 whole entry, looked up): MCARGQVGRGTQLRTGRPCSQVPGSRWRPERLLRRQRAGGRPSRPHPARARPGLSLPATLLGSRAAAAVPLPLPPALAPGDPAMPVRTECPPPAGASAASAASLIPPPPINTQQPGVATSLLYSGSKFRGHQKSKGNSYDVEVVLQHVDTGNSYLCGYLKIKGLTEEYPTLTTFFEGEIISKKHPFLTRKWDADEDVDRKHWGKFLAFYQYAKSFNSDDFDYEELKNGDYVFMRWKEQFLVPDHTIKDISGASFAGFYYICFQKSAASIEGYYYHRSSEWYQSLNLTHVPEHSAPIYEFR
Chain of UniProt P21695 (P21695 whole entry, looked up): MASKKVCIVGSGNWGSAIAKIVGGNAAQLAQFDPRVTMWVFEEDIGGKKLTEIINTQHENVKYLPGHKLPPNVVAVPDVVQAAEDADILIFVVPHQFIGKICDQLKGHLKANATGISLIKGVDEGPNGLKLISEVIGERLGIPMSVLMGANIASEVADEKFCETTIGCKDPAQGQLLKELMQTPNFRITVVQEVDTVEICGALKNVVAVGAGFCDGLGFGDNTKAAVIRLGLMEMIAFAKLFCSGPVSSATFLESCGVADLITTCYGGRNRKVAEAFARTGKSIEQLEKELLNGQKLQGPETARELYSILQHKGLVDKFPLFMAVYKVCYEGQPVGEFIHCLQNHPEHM
Chain of UniProt P30711 (P30711 whole entry, looked up): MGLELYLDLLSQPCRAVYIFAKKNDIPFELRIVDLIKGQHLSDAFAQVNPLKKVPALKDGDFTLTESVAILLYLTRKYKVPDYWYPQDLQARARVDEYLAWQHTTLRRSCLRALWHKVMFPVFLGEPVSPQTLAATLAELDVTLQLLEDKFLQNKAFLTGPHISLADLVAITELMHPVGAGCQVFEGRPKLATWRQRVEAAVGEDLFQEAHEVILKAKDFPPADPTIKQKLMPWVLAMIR
Chain of UniProt Q9BVP2 (Q9BVP2 whole entry, looked up): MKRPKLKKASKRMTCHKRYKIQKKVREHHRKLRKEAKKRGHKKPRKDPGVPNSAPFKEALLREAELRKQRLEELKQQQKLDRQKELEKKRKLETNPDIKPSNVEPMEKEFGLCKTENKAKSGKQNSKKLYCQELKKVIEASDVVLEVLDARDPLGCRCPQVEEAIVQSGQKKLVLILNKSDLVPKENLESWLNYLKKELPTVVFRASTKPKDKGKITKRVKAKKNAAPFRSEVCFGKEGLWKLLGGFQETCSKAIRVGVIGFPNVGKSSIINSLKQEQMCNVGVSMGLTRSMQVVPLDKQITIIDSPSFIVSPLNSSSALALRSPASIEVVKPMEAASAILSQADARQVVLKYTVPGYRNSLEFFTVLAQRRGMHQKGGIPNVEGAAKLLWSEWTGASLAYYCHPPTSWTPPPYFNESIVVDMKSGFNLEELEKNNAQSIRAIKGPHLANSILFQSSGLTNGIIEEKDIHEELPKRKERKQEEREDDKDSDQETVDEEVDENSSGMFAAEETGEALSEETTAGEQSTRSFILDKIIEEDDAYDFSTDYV
Chain of UniProt Q9H6D7 (Q9H6D7 whole entry, looked up): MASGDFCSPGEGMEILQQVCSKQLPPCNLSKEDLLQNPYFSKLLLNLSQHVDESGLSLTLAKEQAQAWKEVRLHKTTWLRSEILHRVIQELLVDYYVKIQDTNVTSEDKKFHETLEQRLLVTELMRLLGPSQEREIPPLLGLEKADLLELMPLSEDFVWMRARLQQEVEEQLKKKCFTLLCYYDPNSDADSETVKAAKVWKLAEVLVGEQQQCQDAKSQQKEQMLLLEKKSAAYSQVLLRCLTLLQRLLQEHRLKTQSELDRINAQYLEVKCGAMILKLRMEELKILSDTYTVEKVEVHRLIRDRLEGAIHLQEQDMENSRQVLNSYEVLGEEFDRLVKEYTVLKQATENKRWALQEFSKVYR
Chain of UniProt O60725 (O60725 whole entry, looked up): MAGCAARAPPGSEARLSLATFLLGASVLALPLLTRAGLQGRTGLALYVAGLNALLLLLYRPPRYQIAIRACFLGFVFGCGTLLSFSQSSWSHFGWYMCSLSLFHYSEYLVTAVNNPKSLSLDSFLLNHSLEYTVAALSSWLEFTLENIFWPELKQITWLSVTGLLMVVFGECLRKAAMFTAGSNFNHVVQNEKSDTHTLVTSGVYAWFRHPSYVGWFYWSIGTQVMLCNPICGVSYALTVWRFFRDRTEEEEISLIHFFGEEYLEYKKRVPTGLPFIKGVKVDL
Chain of UniProt Q9NZC3 (Q9NZC3 whole entry, looked up): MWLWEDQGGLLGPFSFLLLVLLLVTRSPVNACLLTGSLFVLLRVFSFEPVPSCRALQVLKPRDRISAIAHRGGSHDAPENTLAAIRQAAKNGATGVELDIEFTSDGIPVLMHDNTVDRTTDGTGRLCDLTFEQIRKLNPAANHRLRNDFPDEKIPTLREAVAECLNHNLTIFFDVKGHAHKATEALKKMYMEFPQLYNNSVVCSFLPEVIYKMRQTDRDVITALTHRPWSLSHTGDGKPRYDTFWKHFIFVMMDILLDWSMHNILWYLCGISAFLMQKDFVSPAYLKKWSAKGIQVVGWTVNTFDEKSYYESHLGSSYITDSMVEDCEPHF

Compound in the first assay: C[C@H](Nc1ncnc2nc[nH]c12)c1cc2cccc(Cl)c2c(=O)n1-c1ccccc1 [duvelisib]
Description: log2 fold change, soluble protein after heating vs DMSO (PISA); higher = thermal stabilisation; K562 cells, 10 uM, 30 min; active = over 0.2 and 3.5 SD of the protein, either way, in both replicates (recomputed). The method in brief: (§1)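 For each measurement, 10 μM compound was applied for 30 min to K562 cells at 2×10^6 cells/mL. Aliquots were heated for 3 min across 48°C-58°C, pooled, and extracted in PBS with 0.5% NP-40 at 4°C; the supernatant after 21,000xg for 90 min was soluble protein. This was quantified by TMTpro 16plex LC-MS/MS with channel sums equalised, and thermal stability was reported relative to control samples from duplicates, on a log2 fold-change scale.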
With GBE1 (UniProt Q04446), the log2 fold change is -0.026.
Turning to GOLGA8R (UniProt I6L899), the log2 fold change was 0.242.
Regarding HS1BP3 (UniProt Q53T59), the log2 fold change was 0.096.
On the same count and under the same terms, to ICMT (UniProt O60725) belongs 0.078; to IFITM3 (UniProt Q01628), 0.22; to FCHO1 (UniProt O14526), -0.039.
On the same count and under the same terms, with H3-3A (UniProt P84243) the figure was -0.184; with GNL3 (UniProt Q9BVP2), 0.124.
In the case of GBA2 (UniProt Q9HCG7), the log2 fold change was 0.041.
As for FHOD1 (UniProt Q9Y613), the log2 fold change is -0.121.
Take FBXO9 (UniProt Q9UK97): the log2 fold change is -0.03.
Take HAUS4 (UniProt Q9H6D7): the log2 fold change was -0.303.
On the same count and under the same terms, to FCF1 (UniProt Q9Y324) belongs -0.592.
Consider GPD1 (UniProt P21695), for which the log2 fold change is 0.124.
Regarding GDE1 (UniProt Q9NZC3), the log2 fold change was -0.014.
Still for that read-out and setting: with GSTT1 (UniProt P30711) the figure was 0.1.
The same measure, in the same setting: with GID4 (UniProt Q8IVV7) the figure was 0.009; with HNRNPK isoform 3 (UniProt P61978), 0.038.
Take HNRNPUL1 (UniProt M0R247): the log2 fold change was 0.673.
In the case of IGF2 isoform 3 (UniProt P01344), the log2 fold change was 0.175.
The same measure, in the same setting: to IFNGR1 (UniProt P15260) belongs -0.059; to HDAC10 (UniProt Q969S8), 0.04.
Same read-out and setting: to FAT2 (UniProt Q9NYQ8) belongs 0.372.
The same measure, in the same setting: to GGA2 (UniProt Q9UJY4) belongs 0.053; to GSE1 (UniProt Q14687), 0.033; to FYB1 isoform 3 (UniProt O15117), -0.344 (active).

Compound in the next assay: Cc1cc(Nc2cc(CN3CCOCC3)c3nc(C)c(Cc4ccc(Cl)cc4F)n3n2)n[nH]1 [gandotinib]
The assay is described as above. The method in brief:
as §1
Turning to GOLGA8R (UniProt I6L899), the log2 fold change is 0.324.
Still for that read-out and setting: with FGG (UniProt P02679) the figure was -0.153.
Regarding HSPA8 (UniProt E9PN89), the log2 fold change is -0.068.
The same measure, in the same setting: with GNL3 (UniProt Q9BVP2) the figure was 0.098; with FHOD1 (UniProt Q9Y613), 0.105; with FBXO9 (UniProt Q9UK97), -0.151.
Same read-out and setting: to FMR1 (UniProt Q06787) belongs 0.045; to HAUS4 (UniProt Q9H6D7), 0.015; to FCF1 (UniProt Q9Y324), 0.155.
Turning to GPD1 (UniProt P21695), the log2 fold change was 0.094.
On the same count and under the same terms, with GSTT1 (UniProt P30711) the figure was 0.19; with GOLGA6B (UniProt A6NDN3), 0.404.
The same measure, in the same setting: to GID4 (UniProt Q8IVV7) belongs 0.034; to HNRNPK isoform 3 (UniProt P61978), -0.082; to IFNGR1 (UniProt P15260), -0.053.
The same measure, in the same setting: to HDAC10 (UniProt Q969S8) belongs 0.008; to FAT2 (UniProt Q9NYQ8), -0.149.
FYB1 isoform 3 (UniProt O15117): the log2 fold change was 0.057.

Compound in a further assay: Cc1cc(Nc2cc(N3CCN(C)CC3)nc(Sc3ccc(NC(=O)C4CC4)cc3)n2)n[nH]1 [tozasertib]
Described as above. The method in brief:
as §1
As for GBE1 (UniProt Q04446), the log2 fold change is -0.001.
Still for that read-out and setting: with GOLGA8R (UniProt I6L899) the figure was -0.033; with ICMT (UniProt O60725), -0.518.
On to HSPA8 (UniProt E9PN89), for which the log2 fold change is -0.122.
The same measure, in the same setting: with GREB1 (UniProt Q4ZG55) the figure was -0.171; with IFITM3 (UniProt Q01628), -0.002; with FCHO1 (UniProt O14526), 0.043.
On to H3-3A (UniProt P84243), for which the log2 fold change is -0.066.
For the target GNL3 (UniProt Q9BVP2), the log2 fold change is -0.079.
As for GBA2 (UniProt Q9HCG7), the log2 fold change was -0.053.
For FBXO9 (UniProt Q9UK97), the log2 fold change is -0.071.
As for HAUS4 (UniProt Q9H6D7), the log2 fold change is 0.041.
On the same count and under the same terms, to IDH3A isoform 2 (UniProt P50213) belongs -0.141; to FCF1 (UniProt Q9Y324), 0.021.
Take GPD1 (UniProt P21695): the log2 fold change is -0.072.
Still for that read-out and setting: with GDE1 (UniProt Q9NZC3) the figure was 0.077; with GSTT1 (UniProt P30711), 0.017; with GID4 (UniProt Q8IVV7), 0.052.
With GPS2 (UniProt Q13227), the log2 fold change was -0.221.
The same measure, in the same setting: to HNRNPK isoform 3 (UniProt P61978) belongs 0.004; to HNRNPUL1 (UniProt M0R247), -0.187; to IFNGR1 (UniProt P15260), -0.19.
On to HDAC10 (UniProt Q969S8), for which the log2 fold change is -0.113.
The same measure, in the same setting: to FAT2 (UniProt Q9NYQ8) belongs -0.184.
On to GGA2 (UniProt Q9UJY4), for which the log2 fold change was -0.025.
The same measure, in the same setting: to FYB1 isoform 3 (UniProt O15117) belongs 0.009.
